Data published in PubChem BioAssay AID720541 (National Center for Advancing Translational Sciences (NCATS), 2013).
Hit rate of the full screen: of about 1,300 compounds, about 420 (32%) were called active. Another 32% or so got no clear call; they are omitted. This is one part of the list. Unmarked numbers belong to inactive results. Calls follow the shape of the dose curve; as a rule, active = well fitted inhibition curve with a large enough effect; inconclusive = small, poorly fitted or top-dose-only effect; inactive = no such curve, though single readings can be large or run the other way.

Biological target: C-terminal-binding protein 1 (Homo sapiens) (UniProt Q13363)
Assay: qHTS for Inhibitors of the Phosphatase Activity of Eya2: Carboxyl-terminal binding protein (CtBP) Counterscreen for Cherry-picked Compounds; also: nearly all actives have a fitted effect of over 65% in size
Details: purified protein-protein binding, AlphaScreen, 3 h; series mostly up to 46.1 µM; activity change, negative = inhibition: at the top concentration
How it was run: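 AlphaScreen using 25 nM GST-E1A with 25 nM CtBP-6xHIS; compounds at 2.5 nM–46 uM final, 2 h at room temperature, then donor/acceptor beads (20 ug/mL) for 1 h in the dark. Signal normalized to E1A peptide inhibitor (maximum inhibition) and DMSO.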
% is scaled to controls: 0 for no effect and ±100 for the full control effect; potency is read from the fitted curve at half-maximal effect.

Row | SMILES | activity change, negative = inhibition [%] | Potency
1 | CC1=CC(C)(C)Nc2ccc(OC(=O)CN3C(=O)c4ccccc4C3=O)cc21 | 9.89 | 
2 | Cc1ccc(-n2nnnc2C(=Cc2ccc(N(C)C)cc2)c2nnnn2-c2ccc(C)cc2)cc1 | 6.55 | 
3 | CC(C)[C@H](NC(=O)c1ccccc1)C(=O)NC1CCCCCCC1 | 12.3 | 
4 | O=S(=O)(c1ccccc1)[C@@]1(c2ccccc2)C[C@@H]2ON=C(c3cccc(-c4ccccc4)c3)[C@@H]2C1 | -6.8 | 
5 | CCOc1cc(C=NNC(=O)c2cccc(S(=O)(=O)N3CCCC3)c2)ccc1O |  | 7.57 µM (active)
6 | CCOC(=O)C(C)Sc1nc(-c2ccccn2)ncc1OC (centres undefined) |  | 2.39 µM (active)
7 | COc1cccc(C(=O)C2CCCN(CC3=Cc4cc(OC)ccc4OC3)C2)c1 (centres undefined) |  | 13.5 µM (active)
8 | CCC(=O)N1N=C(c2ccc(C)o2)CC1c1ccc(N(C)C)cc1 (centres undefined) | -29.7 | 
9 | CC(=O)Oc1ccc(C(=O)OCC(=O)c2c(N)n(C)c(=O)n(C)c2=O)cc1OC(C)=O |  | 6.01 µM (active)
10 | O=C(CSc1nnc2c(Cl)cc(Cl)cn12)NC1CCS(=O)(=O)C1 (centres undefined) | 4.22 | 
11 | CS(=O)(=O)c1ccc(C(=O)Nc2nc(-c3ccco3)c(-c3ccco3)s2)cc1 |  | 13.5 µM (active)
12 | CCC(C)N(C(=O)CSc1nc(-c2cccs2)nc2ccccc12)C1CCS(=O)(=O)C1 (centres undefined) | -28.4 | 
13 | C=C(CC[C@]12OC(C(=O)O)C(O)(C(=O)O)C(C(=O)O)(O1)C(OC(=O)/C=C/[C@@H](C)C[C@@H](C)CC)C2O)[C@@H](OC(C)=O)[C@H](C)Cc1ccccc1 (some centres undefined) | -7.4 | 
14 | COc1ccc(NC(=O)COc2cccc3c2CCN(C)C3=O)c(OC)c1 |  | 8.49 µM (active)
15 | COc1ccc2c(c1)c1nnc(SC(C)C)nc1n2C |  | 4.78 µM (active)
16 | COCCNC(=O)c1cccc(OC2CCN(Cc3ccc(F)cc3OC)CC2)c1 | 0.126 | 
17 | Cc1cc(NC(=O)CS(=O)(=O)c2cn(Cc3cccc(Br)c3)c3ccccc23)no1 | -9.1 | 
18 | CCOC(=O)N1CCC(NC(=O)c2cc3c(-c4ccccc4F)nn(C)c3s2)CC1 | 6.05 | 
19 | CN(C)C1=C2C=CC=CC2/C(=C2/C=Cc3ccccc32)C=C1 (centres undefined) |  | 15.1 µM (active)
20 | CCc1ccc(N=C2NC(=O)/C(=C/c3cc(OC)c(O)c(OC)c3)S2)cc1 |  | 19 µM (active)
21 | COc1ccc(-c2cn3c(C)c(C(=O)NCc4ccc5c(c4)OCO5)sc3n2)cc1 | -1.04 | 
22 | CC(C)S(=O)(=O)c1cnc(-c2ccccn2)nc1N |  | 13.5 µM (active)

Row | SMILES | activity change, negative = inhibition [%] | Potency
23 | COc1ccc(NC(=O)c2ccc(COc3ccccc3)o2)c(OC)c1 | 1.73 | 
24 | Cc1ccc(-c2n[nH]c(=O)c3ccccc23)cc1S(=O)(=O)Nc1ccccc1 | -25.8 | 
25 | CC(C)N=c1cc2n(-c3ccc(Cl)cc3)c3ccccc3nc-2cc1Nc1ccc(Cl)cc1 |  | 3.38 µM (active)
26 | COc1cc(NC(=O)c2cccs2)c(OC)cc1NC(=O)Nc1ccc(F)cc1 | -7.75 | 
27 | Oc1ccccc1-n1c(-c2ccccc2)ccc1-c1ccccc1 | -11 | 
28 | COc1ccccc1CNC(=O)CCCc1cn(C)c2ccccc12 | -19.3 | 
29 | CCCC(=O)Nc1ccc(NC(=S)NC(=O)c2cccs2)cc1 | -0.882 | 
30 | Cc1cccc(C)c1OCc1cc(C(=O)N2CCN(c3ccccc3)CC2C)no1 (centres undefined) | 1.7 | 
31 | O=C(Nc1cccc(O)c1)c1cccc(C(=O)Nc2cccc(O)c2)c1 |  | 8.49 µM (active)
32 | COc1ccc(S(=O)(=O)N2CCCCC2)cc1NC(=O)c1[nH]c(C)c(C(C)=O)c1C | -26.5 | 
33 | O=C(Nc1ccc(Nc2ccccc2)cc1)c1ccc(Cl)cc1[N+](=O)[O-] | -12.6 | 
34 | N/C(=N\OC(=O)c1ccc2ccccc2c1)c1ccncc1 | -17.8 | 
35 | N#C/C(=C\c1ccc(OC(=O)c2ccc(Br)s2)cc1)c1nc2ccccc2[nH]1 | 2.83 | 
36 | COc1ccc2c(c1)C=C/C2=C\c1ccc(N(C)C)cc1 |  | 6.75 µM (active)
37 | O=C(O)c1ccccc1-c1ccccc1C(=O)Nc1ccc2oc(=O)c3ccccc3c2c1 |  | 12 µM (active)
38 | CCOC(=O)NNc1nncc2ccccc12 | 10.1 | 
39 | Cc1ccc(OCC(=O)Nc2ccccc2N2CCCC2)c(C)c1 | -21.3 | 
40 | O=C(Nc1nc(-c2ccccn2)cs1)C1CC(=O)N(c2ccc3c(c2)OCCO3)C1 (centres undefined) |  | 6.01 µM (active)
41 | C/C=C/c1ccc(OCCSc2nc(C)cc(=O)[nH]2)c(OC)c1 |  | 10.7 µM (active)
42 | O=S(=O)(c1ccc(Cl)cc1)N1CCOCC1 | 9.26 | 
43 | CCOC(=O)c1c(NC(=O)/C=C/C(=O)O)sc(C)c1-c1ccc(Cl)cc1 | -19.5 | 
44 | COc1ccc(N2CCN(C(c3ccco3)c3sc4nc(C)nn4c3O)CC2)cc1 (centres undefined) | -20.4 | 

Row | SMILES | activity change, negative = inhibition [%] | Potency
45 | O=C(CCCl)Nc1cccc2cccnc12 |  | 8.49 µM (active)
46 | COc1cccc(C=NCC(C)N=Cc2cccc(OC)c2O)c1O (centres undefined) |  | 16.9 µM (active)
47 | COc1cc(NC(=O)c2cccs2)c(OC)cc1NC(=O)CCC(=O)Nc1ccc2ncccc2c1 |  | 1.69 µM (active)
48 | Cc1c(CC(=O)NCCCC(=O)O)c(=O)oc2cc3occ(-c4ccccc4)c3cc12 |  | 13.5 µM (active)
49 | COc1ccc(OC)c(/C=C2\SC(=S)N(NS(=O)(=O)c3ccccc3)C2=O)c1 | -14.7 | 
50 | CCOc1ccccc1C(=O)OCC(=O)Nc1nnc(-c2ccccc2)o1 |  | 13.5 µM (active)
51 | COc1ccc([C@H]2CC(=O)C=C(c3ccnc4ccc(Cl)cc34)C2)cc1 | -17.1 | 
52 | CCn1c2ccccc2c2cc(NC(=O)COC(=O)c3ccc(NC(=O)CC#N)cc3)ccc21 | -2.9 | 
53 | COc1ccc(Nc2nc(-c3c(C)nc4ncccn34)cs2)cc1 |  | 2.69 µM (active)
54 | O=C(C1CCN(c2nnc(-n3cccc3)s2)CC1)N1CCOCC1 | 3.78 | 
55 | O=C(c1cccc(-n2cccc2)c1)N1CCN(S(=O)(=O)c2ccccc2)CC1 | -25.9 | 
56 | CN1C(=O)NC(c2ccccc2)(C(F)(F)F)S/C1=C(/C#N)c1nnc(N2CCOCC2)n1-c1ccccc1 (centres undefined) | -19 | 
57 | CC(C)(C)NC(=O)c1cccc(NC(=O)c2ccc(NC(=O)c3ccco3)cc2)c1 | -15.5 | 
58 | CCC(=O)NC(=S)Nc1ccc(NC(=O)COc2ccc([N+](=O)[O-])cc2)cc1 | -0.724 | 
59 | COc1ccc(C(=O)Nc2nc(-c3ccccn3)cs2)cc1S(=O)(=O)N1CCOCC1 |  | 1.51 µM (active)
60 | COc1cc(/C=C2\SC(=S)N(CCC(=O)Nc3cccc(O)c3)C2=O)cc(OC)c1OC | -14.7 | 
61 | Cc1cc2oc(C(=O)N3CCN(Cc4ccccc4)CC3)c(C)c2cc1C | -17.7 | 
62 | N#Cc1c(=O)c2nc(NCc3ccccc3)ncc2n2ccccc12 |  | 4.26 µM (active)
63 | CC(C)c1ccc(C2c3[nH]c4ccccc4c3C[C@H]3C(=O)N(c4ccccc4C(=O)N4CCC[C@H]4C(=O)O)C(=O)N23)cc1 (some centres undefined) | -23.3 | 
64 | O=C(Nc1ccccc1)C(Cl)C(=O)c1ccccc1 (centres undefined) | -7.71 | 
